{"source": "PubChem BioAssay", "note": "Unmarked numbers belong to inactive results. The rule behind the calls is not given here."}
{"molecular_target": "Pantothenate synthetase (Mycobacterium tuberculosis (strain ATCC 25618 / H37Rv)) (UniProt P9WIL5)", "sequence (P9WIL5 whole entry, looked up)": "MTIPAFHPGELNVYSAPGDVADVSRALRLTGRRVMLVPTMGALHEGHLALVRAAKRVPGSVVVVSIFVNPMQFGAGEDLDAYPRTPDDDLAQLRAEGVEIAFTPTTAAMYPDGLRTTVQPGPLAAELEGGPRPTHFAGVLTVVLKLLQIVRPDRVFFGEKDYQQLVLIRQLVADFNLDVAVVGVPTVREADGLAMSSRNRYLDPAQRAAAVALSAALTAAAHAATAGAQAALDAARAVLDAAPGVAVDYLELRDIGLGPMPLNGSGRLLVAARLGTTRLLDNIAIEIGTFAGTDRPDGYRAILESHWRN", "assay": "Coupled enzyme confirmation of inhibitors against recombinant Mtb PanC (AID 375);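 note: 0% = full reaction with vehicle and 100% = no enzyme background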", "settings": "coupled enzyme assay; at 10 µM, stronger effect = higher value", "units": {"inhibition": "%"}}
{"smiles": "CSc1nnc(-c2cnccn2)n1Cc1ccccc1", "inhibition": 0}
{"smiles": "CCCn1c(=O)[nH]c(=O)c2[nH]cnc21", "inhibition": 0}
{"smiles": "COCCN(C(=O)CNC(=O)c1ccco1)C(C(=O)NC1CCCCC1)c1cccc(OC)c1", "note": "(stereo unspecified)", "inhibition": 0}
{"smiles": "Cc1nc2c(-c3ccccc3)c(C)nn2c(C)c1CCC(=O)NCc1ccco1", "inhibition": 2}
{"smiles": "Cc1[nH]nc2c1C(c1ccc(F)cc1)C1=C(CC(C)(C)CC1=O)N2", "note": "(stereo unspecified)", "inhibition": 11}
{"smiles": "CCOC(=O)C(NC(C)=O)(Nc1ccc(S(=O)(=O)Nc2nccs2)cc1)C(F)(F)F", "note": "(stereo unspecified)", "inhibition": 3}
{"smiles": "COc1cccc(-n2nc(C(=O)Nc3ccc4c(c3)OCO4)c3ccccc3c2=O)c1", "inhibition": 0}
{"smiles": "COc1cc(OC)cc(C(=O)N2CCN(C(=O)c3ccc(OC)c(OC)c3)CC2)c1", "inhibition": 1}
{"smiles": "CCC(=O)n1nc(-c2ccco2)nc1N", "inhibition": 0}
{"smiles": "COCCOC(=O)c1c(C)oc2ccc(NS(=O)(=O)c3ccc(F)cc3)cc12", "inhibition": 3}
{"smiles": "COc1cc(NS(=O)(=O)c2cccc3nsnc23)c(C(=O)O)cc1OC", "inhibition": 0}
{"smiles": "COc1ccc(C(CC(=O)O)NC(=O)c2ccccc2)cc1OC", "note": "(stereo unspecified)", "inhibition": 0}
{"smiles": "CC(C)N1C(=O)C2C(C(=O)NC3CCCCC3)C3C=CC2(O3)C1C(=O)NC1CCCC1", "note": "(stereo unspecified)", "inhibition": 0}
{"smiles": "Cc1nc2ccc(Br)cn2c1NC(C)(C)C", "inhibition": 0}
{"smiles": "COc1cc(OC)c(-c2nn3c(C4CCCCC4)nnc3s2)cc1OC", "inhibition": 0}
{"smiles": "Cc1ccc2c(COn3nnc4ccc(S(=O)(=O)N(C)C)cc43)cc(=O)oc2c1C", "inhibition": 3}
